Compounds without any hit were thinned out: in the full panel of roughly 83,000, 20% have a hit.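 Percent growth is the endpoint: 0 to 100 indicates growth inhibition (40 means 60% inhibition), 0 means no net growth, and negative values indicate cell death.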 Values without a mark were called inactive. Active and inactive are the calls of the source. The calls were made as follows: active = growth percent below 10; inactive = the rest.
Experiments:
Experiment in all cases: NCI-60 one-dose screen, 48 h (100 = growth as untreated, 0 = no growth, -100 = all killed)
Details in all cases: 10 µM unless noted
DU-145 prostate = test system: DU-145 prostate
K-562 leukemia = test system: K-562 leukemia
MALME-3M melanoma = test system: MALME-3M melanoma
MDA-MB-231 breast = test system: MDA-MB-231 breast
RXF 393 renal = test system: RXF 393 renal
SF-268 CNS = test system: SF-268 CNS
SF-295 CNS = test system: SF-295 CNS
SF-539 CNS = test system: SF-539 CNS
UACC-257 melanoma = test system: UACC-257 melanoma
M14 melanoma = test system: M14 melanoma
HCT-15 colon = test system: HCT-15 colon
HT29 colon = test system: HT29 colon
U251 CNS = test system: U251 CNS
PC-3 prostate = test system: PC-3 prostate
SK-MEL-5 melanoma = test system: SK-MEL-5 melanoma
UACC-62 melanoma = test system: UACC-62 melanoma
LOX IMVI melanoma = test system: LOX IMVI melanoma
SK-MEL-28 melanoma = test system: SK-MEL-28 melanoma
SNB-75 CNS = test system: SNB-75 CNS
SNB-19 CNS = test system: SNB-19 CNS

SMILES	growth (DU-145 prostate)	growth (K-562 leukemia)	growth (MALME-3M melanoma)	growth (MDA-MB-231 breast)	growth (RXF 393 renal)	growth (SF-268 CNS)	growth (SF-295 CNS)	growth (SF-539 CNS)	growth (UACC-257 melanoma)	growth (M14 melanoma)	growth (HCT-15 colon)	growth (HT29 colon)	growth (U251 CNS)	growth (PC-3 prostate)	growth (SK-MEL-5 melanoma)	growth (UACC-62 melanoma)	growth (LOX IMVI melanoma)	growth (SK-MEL-28 melanoma)	growth (SNB-75 CNS)	growth (SNB-19 CNS)
CCOC(=O)c1cnc2cc(Cl)c(F)cc2c1Nc1cccc(NS(C)(=O)=O)c1	101%	91.4%	112%	80.6%	89.3%	90.1%	93.7%	89.2%	118%	113%	89.3%	122%	106%	101%	98.3%	87.8%	91.2%	114%		
COc1cc(C2C(C(=O)c3cccs3)=C(O)C(=O)N2CCN2CCOCC2)cc(OC)c1OC (centres undefined)	106%	116%	107%	111%	100%	97.9%	100%		108%	99.6%	102%	103%	94.7%	95.4%	96.1%	106%			91.6%	103%
CN(C)c1ccc(/C=C\C2=[N+](C)c3ccccc3C2(C)C)cc1	16.3%	90.8%	20.8%	23%	37.3%	6% (active)	-23.9% (active)	22.1%		18%	63.2%	10.5%	11%	-4.73% (active)	3.41% (active)	15.9%	16.1%	37.5%	31.3%	
COC(=S)SCN(CSC(=S)OC)c1ccc(Cl)cc1	110%	90.1%	75.1%	66.1%	95.3%	94.2%	84.8%	84.8%		77%	86.3%	102%	90.9%	99.3%	83.6%	58%			58.9%	
CCCCCCCCCCCCNC(=O)[C@H]1CSC(c2ccc(OC)c(F)c2)N1 (some centres undefined)	-87.6% (active)	-52.7% (active)	-92.3% (active)	-88.3% (active)	-96.1% (active)	-69.2% (active)	-88.4% (active)	-94.3% (active)	-94.1% (active)	-89.6% (active)	-82.3% (active)	-83.1% (active)	-93.4% (active)		-98.1% (active)	-95% (active)	-89.6% (active)	-92.6% (active)		-92.6% (active)
CC1=C(C)C(=O)OC([C@](C)(O)[C@]2(O)CC[C@@]3(O)[C@@H]4C[C@H]5O[C@]56CC=CC(=O)[C@]6(C)[C@H]4CC[C@]23COC(=O)c2ccc(C)o2)C1 (some centres undefined)	-92.1% (active)	1.46% (active)	-85% (active)	-54.8% (active)	-88.8% (active)	-55.8% (active)	-24.5% (active)	-91.2% (active)	-58.7% (active)	-0.794% (active)	-86.2% (active)	-73.6% (active)	-85.2% (active)	-35% (active)	-80.6% (active)	-83.3% (active)	-95% (active)	-86.1% (active)		
CCN(CC)c1ccc(/C=C/C2=[N+](C)c3ccccc3C2(C)C)cc1	14.3%	28.3%	19%	7.79% (active)	33.7%	17%	-19% (active)	14.7%		22.4%	41.1%	10.7%	13.8%	5.82% (active)	-71.3% (active)	16%	13.3%	42.9%	26.4%	
COc1cccc(/C=C\C(=O)c2ccccc2)c1	53.8%	31%	83.4%	88.5%	50.2%	60.4%	77.5%	87.7%		85.1%	66.3%	73.4%	35.1%	63.5%	90.8%	70.7%	30.3%	103%	78.9%	
CC1=NNC(=O)C1C (centres undefined)	104%	97.3%	467%	109%	90.5%	107%	110%	111%		96.8%	98.7%	109%	105%	108%	103%	94.5%	99%	106%	91.4%	
CC(C)(C)n1cc(-c2ccnc(NCCCNS(=O)(=O)c3cccc4ccccc34)c2)c(-c2cccc(O)c2)n1	42.5%	-4% (active)	-19.2% (active)	11.8%	0.843% (active)	37.5%	8.6% (active)	41.8%	-23.9% (active)	2.67% (active)	-19.5% (active)	-20.2% (active)	27%		-20% (active)	51.2%	-45.1% (active)	-37.2% (active)		56%
CCOC(=O)C(C#N)C1CCCCC1 (centres undefined)	104%	79.3%	95.6%	81.3%	99.3%	91%	93.5%	122%		101%	95.9%	108%	93.8%	80.7%	103%	75.6%	92.4%	108%	97.9%	
CCCCCCCCCCCCCC1=NCCN1CCO	116%	5.11% (active)	104%	51.3%	59.5%	152%	136%	-70% (active)		2.59% (active)	47.2%	10.1%	50.8%	31.6%	81.8%	93.5%	-52.8% (active)	115%	150%	
O=C(Cc1ccccc1)c1ccc(Cl)cc1	119%	123%	105%	103%	121%	111%	103%	107%		101%	97.1%	115%	99.5%	116%	103%	93.2%	102%	114%	95.9%	
COc1cc(OC)c(/C=C/S(=O)(=O)Cc2ccc(OC)c(N)n2)c(OC)c1	2.86% (active)	8.04% (active)	59.2%	15.3%	43.8%	39%	6.52% (active)		47.8%	11.2%	7.7% (active)	-9.76% (active)	8.02% (active)	26.8%	-31.2% (active)	42.3%	9.35% (active)		40.5%	35.8%
CC1CN(C(C)C)C(=S)N(c2ccccc2)C1=O (centres undefined)	103%	95.9%	82%	90.4%	102%	98.8%	108%	96.4%		93.2%	104%	104%	99.9%	105%	98.1%	94.4%	93.4%	122%	119%	
O=C1C=CC(=O)N1c1ccc(Cc2ccc(N3C(=O)C=CC3=O)cc2)cc1	111%	66.4%	88.2%	90.3%	106%	118%	121%	93.4%		96.8%	91.1%	133%	96.8%		96.3%	83.7%	96.1%	120%	164%	
Clc1ccc(-c2nnc(COc3ccccc3Cl)o2)cc1	95.6%	74.7%	72.4%	67.4%	46.9%	75.5%	89.8%		80.6%	76.4%	81%	71%	60.3%	89.1%	91.4%	79.7%			2.45% (active)	86.7%
Nc1cccc(-c2nc3sccn3c2-c2ccnc(NCCCNS(=O)(=O)c3ccc(C(F)(F)F)cc3)n2)c1	13.5%	8.49% (active)	-2.19% (active)	21%	19.7%	14.6%	-11.3% (active)	16.5%	18.8%	9.8% (active)	1.79% (active)	14%	19.8%	1.93% (active)	-90.5% (active)	-33.3% (active)		11.2%		
COC(/C=C/c1ccc([N+](=O)[O-])cc1)OC	119%	105%	109%	91.2%	87.5%	106%	106%		90.8%	77.2%	116%	94.7%	74.5%	95.1%	98.3%	89.9%	8.46% (active)	93.5%	85.9%	91.2%
CCN(CC)CCC(=O)Nc1ccc(Cn2nnc3c2C(=O)c2nnn(Cc4ccc(NC(=O)CCN(CC)CC)cc4)c2C3=O)cc1	-92.6% (active)	2.02% (active)	-79.5% (active)	-5.66% (active)	19.9%	-38.1% (active)	-57.2% (active)		-56.1% (active)	-16.3% (active)	95.3%	-51% (active)	-85.1% (active)	-1.02% (active)	-96.8% (active)	-79.6% (active)	-12.6% (active)	-60.9% (active)	-92.8% (active)	-83.4% (active)
C=C1CC[C@@H]2[C@](C)(COC(C)=O)[C@H](OC(C)=O)CC[C@@]2(C)[C@@H]1CC(Nc1ccc(S(=O)(=O)Nc2nc(C)cc(C)n2)cc1)C1=CCOC1=O (some centres undefined)	82.3%	19.1%	96.3%	107%	85.1%	93.3%	97%		67.9%	63.8%	49.2%	46.2%	48.2%	65.2%	74.2%	32.9%	-60.6% (active)	83.5%	44.6%	100%
COc1cnc2c(c1)C(=O)c1c-2n(CCCBr)c(=O)c2cc([N+](=O)[O-])ccc12	7.11% (active)	11.7%	-2.44% (active)	24.3%	-10.8% (active)	9.06% (active)	-11.3% (active)		-32.3% (active)	3.34% (active)	20.7%	0.984% (active)	-22.4% (active)	4.1% (active)	-82.6% (active)	-62.3% (active)	-54.2% (active)	16.3%	13.5%	22.3%
O=C(CN1CCOCC1)Nc1ccc(Cn2nnc3c2C(=O)c2nnn(Cc4ccc(NC(=O)CN5CCOCC5)cc4)c2C3=O)cc1	-76.7% (active)	0.148% (active)	-81.6% (active)	-9.32% (active)	-18.7% (active)	-5.75% (active)	-44.9% (active)		-95.2% (active)	-90.4% (active)	70.8%	-37.3% (active)	-92.1% (active)	5.89% (active)	-86.9% (active)	-77.3% (active)	-25.1% (active)	-34.6% (active)	-87.4% (active)	-15% (active)
CC/C=C\C[C@H](O)C/C=C1/C(=O)C=C[C@@H]1C/C=C\CCCC(=O)NC	15%	0.291% (active)	-27.9% (active)	26.5%	-79.1% (active)	27.7%	8.54% (active)		-19% (active)	6.09% (active)	-28.4% (active)	0.814% (active)	-8.98% (active)	13.6%	-94.5% (active)	-45.3% (active)	-72.2% (active)	-17.1% (active)	62.5%	22.5%
O=C1c2cccnc2C(=O)c2c1c(C(=O)OCCN1CCOCC1)c1ccccn21	-20.3% (active)	-16% (active)	-64.8% (active)	9.01% (active)	10.7%	13%	-47% (active)		-47% (active)	-58.7% (active)	-65.6% (active)	-35.4% (active)	-47.5% (active)	15.3%	-90.5% (active)	-52.7% (active)	-46% (active)	-3.26% (active)	-13.9% (active)	3.55% (active)
COc1cc2nc3cc([N+](=O)[O-])ccc3c(NCCCNCC(C)(C)O)c2cc1OC	-34.3% (active)	0.851% (active)	-81.8% (active)	-62.5% (active)	-81.9% (active)	-57.4% (active)	-41.2% (active)		-64.2% (active)	-77.3% (active)	21.9%	-52.4% (active)	-68.9% (active)	-61.8% (active)	-94.5% (active)	-76.1% (active)	-58.4% (active)	-64% (active)	-96% (active)	-26.1% (active)
CN(C)c1ccc(C2Nc3ccccc3-n3cccc32)cc1 (centres undefined)	114%	121%	99.6%	96.5%	98.5%	103%	102%		111%	99.1%	89.7%	99.9%	95.6%	66.4%	93.2%	79%	103%	107%	107%	94.7%
